Data published in PubChem BioAssay (NCATS).
Results filed as inconclusive are left out. A call without a number means that no potency is given here. Unmarked numbers belong to inactive results. The source made the active and inactive calls. Unless noted, calls come from the whole dose curve; as a rule, active = well fitted curve in the direction sought with a large enough effect; inconclusive = small, poorly fitted or top-dose-only effect, or another doubt; inactive = no such curve, though single readings can be large; an effect the other way counts as inactive or inconclusive.

Columns and labels:
[1] = qHTS for Inhibitors of Plasmodium falciparum (HB3) proliferation (AID 504318); note: nearly all actives have a fitted effect of over 60% in size; note: potency is the fitted concentration of half-maximal effect
How it was run: (§1)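 Parasite growth measured as SYBR Green DNA fluorescence (ex 485, em 535 nm) after overnight lysis following 72 h culture at 37 °C, 0.3% parasitemia, 2.5% hematocrit. Values normalized against DMSO and 0.29 uM artemisinin controls, with plate-stack correction.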

[2] = target: Atrial natriuretic peptide receptor 1 (Homo sapiens) (UniProt P16066); test: Natriuretic polypeptide receptor (hNpr1) antagonism - Pilot CMLD screen (AID 1347052; calls by dose curve;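 note: HEK293 cells with hNpr1 stimulated by hNppA peptide at 0.1 nM; cGMP level read as GloSensor luciferase luminescence after agonist stimulation; series mostly up to about 9.2 µM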)
[3] = qHTS for Inhibitors of Plasmodium falciparum (CP250) proliferation (AID 504320)
How it was run: as §1

[4] = qHTS for Inhibitors of Plasmodium falciparum (7G8) proliferation (AID 504316); note: potency is the fitted concentration of half-maximal effect; nearly all actives have a fitted effect of over 65% in size
How it was run: as §1

Chain of Atrial natriuretic peptide receptor 1 (Homo sapiens) (P16066 whole entry, looked up): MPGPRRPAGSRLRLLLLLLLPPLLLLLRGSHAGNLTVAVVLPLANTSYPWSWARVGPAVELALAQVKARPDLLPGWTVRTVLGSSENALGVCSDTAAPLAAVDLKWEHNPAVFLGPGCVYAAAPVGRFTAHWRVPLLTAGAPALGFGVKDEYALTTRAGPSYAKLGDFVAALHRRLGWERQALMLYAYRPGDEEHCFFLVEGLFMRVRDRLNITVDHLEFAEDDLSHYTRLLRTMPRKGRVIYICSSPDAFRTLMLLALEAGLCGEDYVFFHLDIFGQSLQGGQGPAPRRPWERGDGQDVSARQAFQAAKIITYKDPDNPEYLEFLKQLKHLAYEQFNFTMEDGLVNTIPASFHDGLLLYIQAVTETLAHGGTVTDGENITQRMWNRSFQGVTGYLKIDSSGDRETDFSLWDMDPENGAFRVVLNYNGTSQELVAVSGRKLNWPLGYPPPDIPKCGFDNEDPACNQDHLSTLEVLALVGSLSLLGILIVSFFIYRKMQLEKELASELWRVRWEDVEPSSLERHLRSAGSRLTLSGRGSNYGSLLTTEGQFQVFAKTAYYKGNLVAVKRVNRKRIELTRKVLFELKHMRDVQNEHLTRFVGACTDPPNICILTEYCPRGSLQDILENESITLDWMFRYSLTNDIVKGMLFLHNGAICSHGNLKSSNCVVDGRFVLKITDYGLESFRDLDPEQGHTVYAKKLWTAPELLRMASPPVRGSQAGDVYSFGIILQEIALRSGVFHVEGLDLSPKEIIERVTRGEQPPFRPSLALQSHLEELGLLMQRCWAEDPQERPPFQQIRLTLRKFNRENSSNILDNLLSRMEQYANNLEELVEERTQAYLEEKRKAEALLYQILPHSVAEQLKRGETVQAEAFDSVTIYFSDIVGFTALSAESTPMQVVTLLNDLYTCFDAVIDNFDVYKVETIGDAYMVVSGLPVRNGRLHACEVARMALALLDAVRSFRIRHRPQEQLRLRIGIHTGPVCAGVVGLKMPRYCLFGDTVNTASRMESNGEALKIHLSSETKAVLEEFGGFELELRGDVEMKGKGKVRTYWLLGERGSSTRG

Row | SMILES | Potency [1] | Potency [2] | Potency [3] | Potency [4]
1 | C#CCN1C(=O)[C@]2(O[C@H](COc3ccccc3)CC3=CCCC32)c2c(Br)cccc21 (some centres undefined) | inactive | inactive |  | 
2 | COC(=O)C1=C(C)N(Cc2ccccc2)C(=NCC2CC2)NC1c1ccc(Br)cc1 (centres undefined) | inactive | inactive |  | 
3 | COC(=O)C1=C[C@H]([C@@H](C)[C@H](OC)c2ccccc2Br)[C@H]2c3ccccc3O[C@@H]12 | inactive | inactive | inactive | 
4 | C[C@@H]1CC[C@H]2C(=O)N(Cc3ccc(Cl)cc3)C[C@@H](O)CN2[C@H]1c1cccc(Br)c1 |  | inactive | inactive | 1.51 µM (active)
5 | CCN1C(=S)NC(c2cccs2)C(C(=O)OC)=C1C (centres undefined) | inactive | inactive | inactive | 
6 | FC(F)(F)c1cc(NC(=S)Nc2ccc3ccccc3c2)cc(C(F)(F)F)c1 | 2.13 µM (active) | inactive |  | 
7 | COC(=O)C1=C(C(=O)OC)[C@@H]2N(Cc3ccccc3)c3ccccc3[C@@]23CCC(=O)N(CC2CC2)C3=N1 | 3.29 µM (active) | inactive |  | 
8 | C=CCN=C1N[C@H](c2ccc(Br)cc2)C(C(=O)OC)=C(C)N1Cc1ccccc1 | inactive | inactive |  | 
9 | COC(=O)C1=C(C)N(CC2CC2)C(N(C)Cc2ccc(OC)cc2)=NC1c1ccccc1 (centres undefined) | inactive | inactive |  | 
10 | COc1ccc2c(c1)C[C@@H](C)O[C@]21C(=O)Nc2ccccc21 | inactive | inactive | inactive | 
11 | CC1(C)CC(=O)C2=C(C1)O[C@@]1(CCCCN3C(=O)c4ccccc4C3=O)Cc3cc(C#N)ccc3[C@H]2O1 |  | inactive | inactive | 1.69 µM (active)
12 | C[C@H]1CC[C@H]2C(=O)O[C@H](COc3ccc(C(C)(C)C)cc3)CN2[C@H]1c1ccc(Br)cc1 | 3.29 µM (active) | inactive |  | 
13 | COC(=O)C1=C(C(=O)OC)[C@@H]2N(C)c3ccccc3[C@@]23C[C@@H](C(=O)OC)N(C(=O)NC2CCCC2)C3=N1 | inactive | inactive | inactive | 
14 | C[C@@H]1CC[C@H]2C(=O)N(Cc3ccc(Cl)cc3)C[C@@H](O)CN2[C@@H]1c1ccc(Br)cc1 | inactive | inactive | inactive | 
15 | C[C@]12C[C@@](C)(C=C1C=Cc1ccc(F)cc1)C(=O)C[C@H]2c1ccc(F)cc1 | 1.69 µM (active) | inactive |  | 
16 | COC(=O)C1=C(C)N(Cc2ccccc2)C(=O)NC1CCc1ccccc1 (centres undefined) | inactive | inactive | inactive | 
17 | COC(=O)C1=C(C(=O)OC)[C@@H]2N(C)c3ccccc3[C@@]23C[C@@H](CO)N(C(=O)NC2CCCC2)C3=N1 | 1.9 µM (active) | inactive |  | 

Row | SMILES | Potency [1] | Potency [2] | Potency [3] | Potency [4]
18 | CC(Nc1oc(-c2ccccc2)nc1-c1cccc2ccccc12)c1ccccc1 (centres undefined) | inactive | inactive | inactive | 
19 | CCN1C(=NCc2ccc3c(c2)OCO3)NC(c2ccccc2)C(C(=O)OC)=C1C (centres undefined) | inactive | inactive |  | 
20 | CCN1C(=NCc2cccc(C(F)(F)F)c2)NC(c2ccccc2)C(C(=O)OC)=C1C (centres undefined) | inactive | inactive |  | 
21 | CCN1C(=NCCc2ccccn2)NC(c2cccs2)C(C(=O)OC)=C1C (centres undefined) | inactive | inactive | inactive | 
22 | CCOC(=O)CN1C(=O)[C@@]2(CC(C)=CC[C@@H](COc3ccccc3)O2)c2ccccc21 |  | inactive | inactive | 
23 | C#CCN1C(=O)[C@]2(O[C@H](COc3ccccc3)CC3=C2CCC3)c2ccccc21 |  | inactive | inactive | 
24 | C[C@H]1C[C@@H](C)O[C@@]2(C1)C(=O)N(Cc1ccccc1C(F)(F)F)c1ccccc12 |  | inactive | inactive | 
25 | CCC(C)CN1C(=O)NC(CCc2ccccc2)C(C(C)=O)=C1C (centres undefined) |  | inactive | inactive | 
26 | CCC=CC[C@@]1(C(=O)OC)C=C[C@@H](C)[C@H](c2ccccc2Br)N1C(=O)C(F)(F)F |  | inactive | inactive | 
27 | C[C@@H]1CC[C@H]2C(=O)N(CC3CCCCC3)C[C@H](O)CN2[C@@H]1c1ccc(Br)cc1 |  | inactive | inactive | 
28 | COC1=C[C@H](C(=O)NC2CCN(Cc3ccccc3)CC2)C(C)C(c2ccccc2)CC1=O (some centres undefined) |  | inactive | inactive | 
29 | COc1cc2c(cc1OC)[C@@H]1O[C@](CCCCN3C(=O)c4ccccc4C3=O)(C2)Oc2c1c(=O)oc1ccc(F)cc21 |  | inactive | inactive | 
30 | COc1cccc([C@H]2NC(=O)C[C@@H]3C[C@@H](C)[C@@H](c4cccc(OC)c4)N3C(=O)C=CC[C@@H]2C)c1 |  | inactive | inactive | 
31 | COc1ccc([C@]23Cc4cc(C#N)ccc4[C@H](O2)c2c(cc(C)n(-c4ccccc4)c2=O)O3)cc1 |  | inactive | inactive | 
32 | COC(=O)C1=C(C(=O)OC)[C@@H]2N(Cc3ccccc3)c3ccccc3[C@@]23C[C@@H](CO)N=C3N1 |  | inactive | inactive | 
33 | C[C@H]1Cc2c(COc3ccccc3)nc3c(c2CO1)CN(C(=O)c1cc(I)ccc1F)CC3 |  | inactive | inactive | 
34 | O=C1N(Cc2ccc(F)cc2)c2ccccc2[C@@]12O[C@H](COc1ccccc1)CC1CCCC12 (some centres undefined) | inactive | inactive | inactive | 
